Consider twelve compounds from PubChem BioAssay (NCI).

About 83,000 compounds went through this panel and 20% of them were active in at least one assay; those are over-represented in the sample as a whole.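 For each line, cells grew in 96-well plates with the test compound present at a single concentration for 48 hours.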 Values without a mark were called inactive. Active and inactive are the calls of the source. The calls were made as follows: active = growth percent below 10; inactive = the rest.

Some test systems named below: HCT-15 colon; HT29 colon; SNB-75 CNS; SNB-19 CNS; U251 CNS; PC-3 prostate; SK-MEL-5 melanoma; UACC-62 melanoma; LOX IMVI melanoma; SK-MEL-28 melanoma.
Common to all, as to test: NCI-60 one-dose screen, 48 h (100 = growth as untreated, 0 = no growth, -100 = all killed)
Conditions in all cases: 10 µM unless noted

As to `CCn1c(CN2CCN(Cc3ccccc3)CC2)nc2cc(NC(=O)c3cccs3)ccc21`, the growth was 3.47% (active) in the assay with HCT-15 colon; -55.6% (active) with HT29 colon; -96.6% (active) in the assay with SNB-75 CNS; -41.7% (active) in the assay on SNB-19 CNS; -91.4% (active) with U251 CNS; -51.5% (active) in the assay with PC-3 prostate. For the same compound, the growth in the assay on SK-MEL-5 melanoma is -98.9% (active); in the assay on UACC-62 melanoma it was -92.8% (active); in the assay with LOX IMVI melanoma it was -89.7% (active); with SK-MEL-28 melanoma, -91.2% (active).

Consider `O=c1[nH]cnc2nc[nH]c12`, for which the growth is 107% in the assay with HCT-15 colon; 97.9% in the assay with HT29 colon; 90.8% in the assay on SNB-75 CNS; 107% in the assay on SNB-19 CNS; 103% with U251 CNS; 135% with PC-3 prostate. For the same compound, the growth in the assay with SK-MEL-5 melanoma is 102%; with UACC-62 melanoma, 102%; in the assay with LOX IMVI melanoma, 98.4%; in the assay with SK-MEL-28 melanoma it was 97.9%.

For the compound `O=C(Nc1ccc(OS(=O)(=O)c2ccc(F)cc2)cc1)C12CC3CC(CC(C3)C1)C2`, the growth is 42.3% in the assay with HCT-15 colon; 7.52% (active) with HT29 colon; 101% with SNB-75 CNS; 77.9% in the assay on SNB-19 CNS; 84% in the assay on U251 CNS; 38% with PC-3 prostate. In addition, the growth was 28.3% in the assay with SK-MEL-5 melanoma, 68% in the assay on UACC-62 melanoma, 61.6% in the assay on LOX IMVI melanoma and 79.7% with SK-MEL-28 melanoma.

For the compound `O=C(NCC(c1ccsc1)N1CCCCCC1)c1ccc(C(F)(F)F)cc1` (stereo not given), the growth with HCT-15 colon was 100%; in the assay on HT29 colon, 82%; in the assay with SNB-75 CNS it was 87.6%; in the assay with SNB-19 CNS, 87.9%; in the assay with U251 CNS, 90.7%; with PC-3 prostate, 88.5%. In addition, the growth was 94.9% with SK-MEL-5 melanoma, 99.1% in the assay with UACC-62 melanoma, 78.9% with LOX IMVI melanoma and 110% with SK-MEL-28 melanoma.

With `N#Cc1c(NN)n(C2OC(CO)C(O)C2O)c2ncnc(N)c12` (stereo not given), the growth in the assay with HCT-15 colon was 3.17% (active); in the assay with HT29 colon it was 4.15% (active); with SNB-75 CNS, 35.2%; in the assay with SNB-19 CNS, 54.7%; in the assay with U251 CNS, 34.5%; in the assay with PC-3 prostate, 6.48% (active). In addition, the growth with SK-MEL-5 melanoma was -67.5% (active); with UACC-62 melanoma it was -39.3% (active); in the assay on LOX IMVI melanoma, -4.81% (active); in the assay on SK-MEL-28 melanoma it was -15.1% (active).

With `C=C1NC(=O)C(C(C)CC)NC(=O)C2CSCC(NC(=O)CCC(=O)O)C(=O)NC(Cc3ccccc3)C(=O)NC(C)C(=O)NC(CC(C)CC)C(=O)NC(C(=O)NC(Cc3ccccc3)C(=O)N3CCCC3C(=O)N2)C(C)OC(=O)C(CO)NC(=O)C(C(O)COC)N(C)C(=O)C(C(C)C)NC(=O)C(CC(C)CC)NC1=O` (stereo not given), the growth with HCT-15 colon is 15.8% [6 µM]; in the assay with HT29 colon it was 4.74% [6 µM] (active); in the assay with SNB-75 CNS, 11.4% [6 µM]; in the assay with SNB-19 CNS, 21.3% [6 µM]; in the assay on U251 CNS, 11.2% [6 µM]; in the assay with PC-3 prostate, 22.1% [6 µM]. Also, the growth is -44.8% [6 µM] (active) in the assay with SK-MEL-5 melanoma, 39.8% [6 µM] in the assay with UACC-62 melanoma, 15.1% [6 µM] in the assay with LOX IMVI melanoma and 60.2% [6 µM] in the assay with SK-MEL-28 melanoma.

Regarding `NC(N)=N/N=C/c1ccccc1`, the growth in the assay with HCT-15 colon is 93.1%; in the assay on HT29 colon it was 99.8%; in the assay on SNB-75 CNS, 88.6%; in the assay with SNB-19 CNS, 92.5%; in the assay on U251 CNS it was 97.5%; in the assay with PC-3 prostate it was 94.1%. For the same compound, the growth with SK-MEL-5 melanoma is 102%; in the assay with UACC-62 melanoma, 101%; with LOX IMVI melanoma it was 100%; with SK-MEL-28 melanoma, 100%.

Turning to `C#CC[C@@H]1C[C@]2(C)[C@H]3CC=C4[C@H]5[C@@H](C)[C@H](C)CC[C@]5(C(=O)NCCCN5CCN(CCCN)CC5)CC[C@@]4(C)[C@]3(C)CC[C@H]2C(C)(C)[C@H]1OC(C)=O`, the growth is -83.7% (active) in the assay with HCT-15 colon; -72.8% (active) in the assay on HT29 colon; -61.5% (active) in the assay on SNB-75 CNS; -46.1% (active) in the assay with SNB-19 CNS; -75.8% (active) with U251 CNS; 15% with PC-3 prostate. Also, the growth in the assay with SK-MEL-5 melanoma was -7.08% (active); in the assay with UACC-62 melanoma, -68.1% (active); with LOX IMVI melanoma, -83.2% (active); with SK-MEL-28 melanoma, -84.6% (active).

For `O=C1C2=C(C(=O)c3c(O)ccc(O)c31)N(c1ccc(N3CCOCC3)nc1)Cc1ccccc1O2`, the growth with HCT-15 colon was -77.4% (active); in the assay with HT29 colon it was -47.7% (active); with SNB-75 CNS, -19.8% (active); with SNB-19 CNS, 12.2%; in the assay on U251 CNS it was 0.735% (active); in the assay on PC-3 prostate it was 1.08% (active). Further, the growth in the assay on SK-MEL-5 melanoma is -75% (active); in the assay on UACC-62 melanoma it was -66.7% (active); in the assay on LOX IMVI melanoma, -66.8% (active); in the assay with SK-MEL-28 melanoma, -77% (active).

Regarding `CCOC(=O)C1=C(C)NC(SCc2nnc(-c3ccc(Cl)cc3)o2)=NC1c1ccc(Br)cc1` (stereo not given), the growth in the assay with HCT-15 colon was 65.1%; in the assay with HT29 colon, 78.7%; in the assay with SNB-75 CNS, 67.7%; with SNB-19 CNS, 72%; with U251 CNS, 65.7%; with PC-3 prostate, 48.8%. Besides, the growth is 51.4% in the assay with SK-MEL-5 melanoma, 55.3% in the assay with UACC-62 melanoma, 75% with LOX IMVI melanoma and 81.3% in the assay on SK-MEL-28 melanoma.

Turning to `O=S(=O)(NCC[C@@H]1C[C@H]1c1ccc2ccccc2c1)c1ccc(C(F)(F)F)cc1`, the growth in the assay on HCT-15 colon was 93.4%; in the assay with HT29 colon it was 92.7%; with SNB-75 CNS, 73.6%; in the assay with SNB-19 CNS, 97.3%; in the assay with U251 CNS it was 93.5%; in the assay on PC-3 prostate it was 81.7%. Moreover, the growth was 94.5% in the assay with SK-MEL-5 melanoma, 78.5% with UACC-62 melanoma, 97.8% in the assay on LOX IMVI melanoma and 108% with SK-MEL-28 melanoma.

As to `COc1ccc(-c2n[nH]nc2-c2cc(OC)c3c(c2)OCO3)cc1`, the growth in the assay on HCT-15 colon was 6.08% (active); with HT29 colon it was -9.19% (active); with SNB-75 CNS, 25.4%; with SNB-19 CNS it was 48.7%; in the assay with U251 CNS, 1.06% (active); in the assay with PC-3 prostate, -7.05% (active). In addition, the growth with SK-MEL-5 melanoma was -1.56% (active); with UACC-62 melanoma, 28%; in the assay on LOX IMVI melanoma, -4.34% (active); in the assay on SK-MEL-28 melanoma, 46.3%.
